Out of some 4,000 compounds screened, about 15 (0.4%) were called active.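 Rule for the calls: active = calcium fluorescence ratio, averaged over duplicates, at least 3 SD of the buffer-well ratio, meaning a nonspecific response in receptor-free cells; inactive = the rest.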 The list is a sample of the results.

This assay can be described thus: nonspecific Ca2+ flux in HEK293 lacking MrgX1 – cell-based, Fluo-4 calcium flux, duplicate, counter-screen for MrgX1 allosteric activator project, primary screen (AID 624114). Conditions: parental HEK293 calcium flux, Fluo-4 fluorescence ratio; at 10 µM. A general note: Calcium flux is commonly read through the fluorescence of an indicator in the cells.
For `O=C(NC1CCCCC1)C1c2ccccc2C(=O)N1Cc1ccco1` (stereo not drawn), the result was inactive. `Cc1cc2oc3ccc(NCCC4CCCN4C)cc3c(=O)c2cc1C` (stereo not drawn): the outcome was inactive. For `COCCCNC(=O)C1CCN(c2ccc(N3CCOCC3)nn2)CC1` the value was “inactive”; for `Cc1cc(Br)ccc1NC(=O)c1cnc(N2CCN(c3ccccn3)CC2)c2ccccc12`, “inactive”; for `Cc1ccc(S(=O)(=O)N(C)c2nc3ccccc3n3c(C(C)C)nnc23)cc1`, “inactive”. As for `CC1CCN(S(=O)(=O)c2nnc(NC(=O)COc3ccccc3F)s2)CC1`, the entry is “inactive”; as for `Cc1ccc(-c2nn(C(C)(C)C)c3ncnc(N)c23)cc1`, “inactive”.

As to `CCC1CCCCN1CCNC(=O)c1[nH]c(C)c(C(C)=O)c1C` (stereo not drawn), the result was inactive. For `O=C(CSc1ncccn1)NC(=O)NCc1ccccc1` the value was “inactive”. As for `CC1CCCCN1S(=O)(=O)c1ccc(C(=O)Nc2nnc(-c3cccs3)o2)cc1` (stereo not drawn), the entry is “inactive”; as for `O=C(Nc1nc2c(F)cc(F)cc2s1)C1COc2ccccc2O1` (stereo not drawn), “inactive”; as for `O=C1C(=O)N(CC2COc3ccccc3O2)c2ccccc21` (stereo not drawn), “inactive”.

Consider `COc1cccc(CNC(=O)C2CCN(S(=O)(=O)c3cccc4cccnc34)CC2)c1`, for which the result was inactive. `COc1ccc(C(=O)NC(=S)NNC(=O)CCc2ccccc2)cc1`: the result was inactive.

Consider `CCOC(=O)C1=C(O)/C(=C/c2cc(C)n(-c3ccccc3)c2C)N=C1C`, for which the result was inactive. As to `Cc1ccc2nc(Nc3ccccc3)cc(C)c2c1`, the result was inactive. For `Cc1ccc(Cc2cnc(N)s2)o1`, the result was inactive. Turning to `O=C(CSc1nncn1-c1cccnc1)N1CCOCC1`, the outcome was inactive.

As to `COc1ccc(OC)c(C(=O)c2ccc(Cl)cc2)c1`, the result was inactive. For `CCCc1cc(=S)n2c([nH]c3ccccc32)c1C#N` the value was “inactive”; for `Nc1cc(OC(=O)c2ccccc2Br)nn1S(=O)(=O)c1ccccc1`, “inactive”; for `CC(C)(C)n1c(=O)[nH]c2c(c1=O)CCC2`, “inactive”.

For `CCOC1CCCCC1NS(=O)(=O)c1ccc(Cl)cc1` (stereo not drawn), the result was inactive.

As for `C=CCOc1cccc(C2C(C(=O)c3ccc(C)o3)=C(O)C(=O)N2c2nnc(C)s2)c1` (stereo not drawn), the outcome was inactive. With `Cc1cccc(-n2c(Cc3cc(=O)[nH]c(=O)[nH]3)nnc2SC(C)C)c1`, the result was inactive. For `O=C1CCCc2c1nc(-c1cccc(Cl)c1)n2O` the value was “inactive”; for `Cc1nc(N2CCN(c3ccccn3)CC2)c2c(C)c(C(=O)Nc3ccc(F)c(Cl)c3)sc2n1`, “inactive”; for `Cc1cc(C)n(CCNC(=O)CC2C(=O)NCCN2Cc2ccc(C)o2)n1` (stereo not drawn), “inactive”. As for `COc1ccc(S(=O)(=O)N2CCN(C(=O)NC3CCCCC3)CC2)cc1`, the entry is “inactive”; as for `CCCCC(=O)Nc1ccc2c(c1)C(=O)NC2=O`, “inactive”; as for `Cc1nn(-c2ccccc2)c(C)c1NC(=O)COc1ccc(Cl)cc1Cl`, “inactive”. For `Cc1ccc(-n2[nH]c(C)c(/C=N/N3C(=O)c4cccc5cccc(c45)C3=O)c2=O)cc1` the value was “inactive”; for `COC(=O)Cc1cc(=O)n(-c2nc3ccccc3s2)[nH]1`, “inactive”. On to `O=C1C(Cc2ccc(O)cc2)NC(=S)N1Cc1ccccc1` (stereo not drawn), for which the result was inactive. In the case of `Clc1ccc(C=NC23CN4CN(CN(C4)C2)C3)cc1`, the outcome was inactive.

Regarding `CC(C)CC(=O)NC(=S)NNC(=O)c1cccc([N+](=O)[O-])c1`, the result was inactive. For `Cc1[nH][nH]c(=O)c1C(c1ccc(-c2ccc(Cl)cc2)o1)c1c(C)[nH][nH]c1=O` the value was “inactive”; for `O=C(Oc1ccc(C(=S)N2CCOCC2)cc1)c1ccc(F)cc1`, “inactive”; for `COC(=O)c1ccc(C2C3=C(Nc4nnnn42)c2ccccc2OC3)cc1` (stereo not drawn), “inactive”. For the compound `Clc1ccc(-c2nc3ccccn3c2CN2CCSCC2)cc1`, the outcome was inactive. On to `CCOCc1nnc(NC(=O)CCC2CCCCC2)s1`, for which the outcome was inactive. As to `Cc1ccc2nc(-c3ccc(NC(=O)CN(C)S(=O)(=O)c4ccccc4)cc3)sc2c1`, the result was inactive. As for `Cc1ccc(N/C(N)=N/c2nc(C(F)(F)F)cc(C(F)(F)F)n2)cc1`, the entry is “inactive”; as for `Cc1cccc(NC(=O)C(C)N2C(=O)C3C4CC(C(Br)C4Br)C3C2=O)c1` (stereo not drawn), “inactive”; as for `O=c1cc(CSc2ccccn2)nc(N2CCN(c3ccccc3)CC2)[nH]1`, “inactive”. For `CCN(c1cccc(C)c1)S(=O)(=O)c1ccc(-c2coc(C)n2)cc1` the value was “inactive”.

In the case of `CC(C)CC(=O)N/C(N)=N/c1nc2ccccc2s1`, the outcome was inactive. For `Cc1nn(-c2ccccc2)c2c1C(c1ccc(F)cc1)C(C#N)=C(N)O2` (stereo not drawn), the result was inactive. For the compound `CCOc1ccc(C(=O)NC2CCN(S(=O)(=O)CC)CC2)cc1`, the outcome was inactive. For `CCOC(=O)CNC(=O)CSc1nc2cccnc2n1CC` the value was “inactive”; for `Cc1nc(C)c(-c2csc(NCCc3ccccc3)n2)s1`, “inactive”.

Take `C(=N\n1cnnc1)/c1cccnc1`: the outcome was inactive. As for `Cc1cccc(NC(=O)COc2ccccc2C)n1`, the entry is “inactive”; as for `O=C(Nc1ccc(Br)cc1F)C1CC(=O)N(C2CCCCC2)C1` (stereo not drawn), “inactive”.

As to `COc1ccc(Cc2nc(-c3ccccn3)no2)cc1OC`, the result was inactive. With `COC(=O)c1ccc(COC(=O)C2CCN(S(=O)(=O)c3c(Cl)cccc3Cl)CC2)o1`, the result was inactive. Consider `COCC(C)NC(=O)c1ccc(Cl)c(Cl)c1` (stereo not drawn), for which the outcome was inactive. For `CCOc1ccc(C2=CC(c3ccccc3)n3ncnc3N2)cc1` (stereo not drawn), the outcome was inactive. As for `CCOC(=O)Cc1csc(SCc2cc(=O)oc3cc(O)ccc23)n1`, the entry is “inactive”; as for `O=C(Nc1ccc(Cl)cc1)Nc1ccc(Oc2cccnc2)nc1`, “inactive”; as for `O=C(COc1ccc(Cl)cc1)NC(=S)Nc1ccccc1N1CCOCC1`, “inactive”. Turning to `N#CC1=C(N)Oc2c(sc3ccccc23)C1c1ccco1` (stereo not drawn), the outcome was inactive. With `O=C(CN1CCN(c2ccccn2)CC1)NC1CCCCC1`, the result was inactive.

In the case of `COc1ccc(S(=O)(=O)N2CCOCC2)c(C)c1C`, the outcome was inactive. For the compound `Cc1cc2ncn(CCCCOc3ccccc3)c2cc1C`, the outcome was inactive. For `CCN(CC)c1ccc2oc(=O)c(C)nc2c1` the value was “inactive”; for `CN1C(CC(=O)Nc2ccc(Br)cc2)c2ccccc2CC1(C)C` (stereo not drawn), “inactive”.

Turning to `COc1ccc(C(=O)NC(=S)NC2CCCCC2)cc1`, the result was inactive.

As for `O=C(Nc1ccccc1Cl)N1CCN(c2ccc3nncn3n2)CC1`, the outcome was inactive. For `COC(=O)c1c(NC(=O)c2c(Cl)cnn2C)sc(C)c1C` the value was “inactive”; for `CCOC(=O)c1[nH]c2ccc(C)cc2c1N=C(C)N(C)C`, “inactive”. For the compound `Cc1cccc(Cn2cnc3c(N)c(C)c(C)cc32)c1`, the outcome was inactive.

Take `Cc1ccc(OC(=O)c2cc3ccccc3o2)cc1`: the result was inactive. Consider `CCOC(=O)c1cn(Cc2cccc(C)c2)nn1`, for which the result was inactive. For `C=CCNC(=O)c1csc(-c2ccccc2)n1` the value was “inactive”. Take `O=C(c1cccs1)C1C(c2ccc(Br)cc2)NC(=S)NC1(O)C(F)(F)F` (stereo not drawn): the result was inactive. On to `CC(=O)Nc1ccc(OC(=O)COc2ccc(Br)cc2)cc1`, for which the outcome was inactive. For `O=C(c1ccc(O)cc1)c1ccc(C(=O)O)c(C(=O)O)c1` the value was “inactive”; for `O=C1Cc2ccccc2Sc2ccc(Cl)cc21`, “inactive”; for `CC(Oc1ccc(F)cc1)C(=O)Nc1ccccc1C(=O)NC1CC1` (stereo not drawn), “inactive”. For `O=C(c1ccc(OC2CCN(C(=O)c3cccnc3)CC2)cc1)N1CCCCCC1` the value was “inactive”; for `O=C(COC(=O)c1ccc(NS(=O)(=O)c2cccs2)cc1O)Nc1ccc(F)cc1`, “inactive”. For `COc1cc(C(F)(F)F)nc2c(Br)c(C(C)(C)C)nn12`, the result was inactive. For `Cc1cc(Nc2cc(N3CCN(C)CC3)nc(Sc3ccc(NC(=O)C4CC4)cc3)n2)n[nH]1` the value was “inactive”; for `CC(=O)N1c2ccc(S(=O)(=O)N3CCCC(C(=O)Nc4cccc(Cl)c4)C3)cc2CC1C` (stereo not drawn), “inactive”; for `CCCCOC(=O)CNc1nnc(SCC(=O)OCC)[nH]c1=O`, “inactive”. For `COc1ccc(OC)c(Nc2nc3ccccc3n3cnnc23)c1` the value was “inactive”; for `Fc1cccc(Cl)c1COc1ccc(-c2nnco2)cc1`, “inactive”.

These data come from PubChem BioAssay AID624114 (Johns Hopkins Ion Channel Center, 2012).
